# High-throughput results (PubChem BioAssay)
# The list is not random: actives were taken first. Their share in the collection is about 1.8%.
# NadD inh: inhibitors of S. aureus NadD, primary screen, biochemical, colorimetric, uHTS; actives 0.78% (n = 360,000); Nicotinate-nucleotide adenylyltransferase NadD (Staphylococcus aureus N315); AID 602399, 2012; purified NadD enzyme, colorimetric absorbance read-out; inhibition, % at 20 µM; in the data active means inhibition above about 26%
# PHOSPHO1 inh: PubChem AID 1565; Phosphoethanolamine/phosphocholine phosphatase (Homo sapiens), Q8TCT1; recombinant PHOSPHO1, absorbance phosphatase assay; actives 1.1% (n = 290,000); inhibition, % at 13.3 µM; in the data active means inhibition above about 60%
# UBC9 SUMO inh: inhibitors of in vitro SUMOylation cascade, primary screen, biochemical, HTRF, uHTS. SUMO-conjugating enzyme UBC9 (Homo sapiens), P63279. AID 2006, 2009. HTRF SUMOylation assay, SAE1/SAE2 + UBC9. inhibition, % at 35 µM. actives 0.36% (n = 290,000); in the data active means inhibition above about 50%, passing the limit was not always enough
# p-CIP stab down: p/CIP-EGFP fusion destabilizers, primary screen, fluorescence, F442A cells; actives 0.01% (n = 290,000); Q05BA5; 16 h; decrease of EGFP signal, % at 10 µM;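 active means EGFP signal decrease of at least 30% at 10 µM or well 3 SD below plate mean, unless failing retest; inactive means the rest, including hits failing retest or dose response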
# Target sequence (Q05BA5 1-1403): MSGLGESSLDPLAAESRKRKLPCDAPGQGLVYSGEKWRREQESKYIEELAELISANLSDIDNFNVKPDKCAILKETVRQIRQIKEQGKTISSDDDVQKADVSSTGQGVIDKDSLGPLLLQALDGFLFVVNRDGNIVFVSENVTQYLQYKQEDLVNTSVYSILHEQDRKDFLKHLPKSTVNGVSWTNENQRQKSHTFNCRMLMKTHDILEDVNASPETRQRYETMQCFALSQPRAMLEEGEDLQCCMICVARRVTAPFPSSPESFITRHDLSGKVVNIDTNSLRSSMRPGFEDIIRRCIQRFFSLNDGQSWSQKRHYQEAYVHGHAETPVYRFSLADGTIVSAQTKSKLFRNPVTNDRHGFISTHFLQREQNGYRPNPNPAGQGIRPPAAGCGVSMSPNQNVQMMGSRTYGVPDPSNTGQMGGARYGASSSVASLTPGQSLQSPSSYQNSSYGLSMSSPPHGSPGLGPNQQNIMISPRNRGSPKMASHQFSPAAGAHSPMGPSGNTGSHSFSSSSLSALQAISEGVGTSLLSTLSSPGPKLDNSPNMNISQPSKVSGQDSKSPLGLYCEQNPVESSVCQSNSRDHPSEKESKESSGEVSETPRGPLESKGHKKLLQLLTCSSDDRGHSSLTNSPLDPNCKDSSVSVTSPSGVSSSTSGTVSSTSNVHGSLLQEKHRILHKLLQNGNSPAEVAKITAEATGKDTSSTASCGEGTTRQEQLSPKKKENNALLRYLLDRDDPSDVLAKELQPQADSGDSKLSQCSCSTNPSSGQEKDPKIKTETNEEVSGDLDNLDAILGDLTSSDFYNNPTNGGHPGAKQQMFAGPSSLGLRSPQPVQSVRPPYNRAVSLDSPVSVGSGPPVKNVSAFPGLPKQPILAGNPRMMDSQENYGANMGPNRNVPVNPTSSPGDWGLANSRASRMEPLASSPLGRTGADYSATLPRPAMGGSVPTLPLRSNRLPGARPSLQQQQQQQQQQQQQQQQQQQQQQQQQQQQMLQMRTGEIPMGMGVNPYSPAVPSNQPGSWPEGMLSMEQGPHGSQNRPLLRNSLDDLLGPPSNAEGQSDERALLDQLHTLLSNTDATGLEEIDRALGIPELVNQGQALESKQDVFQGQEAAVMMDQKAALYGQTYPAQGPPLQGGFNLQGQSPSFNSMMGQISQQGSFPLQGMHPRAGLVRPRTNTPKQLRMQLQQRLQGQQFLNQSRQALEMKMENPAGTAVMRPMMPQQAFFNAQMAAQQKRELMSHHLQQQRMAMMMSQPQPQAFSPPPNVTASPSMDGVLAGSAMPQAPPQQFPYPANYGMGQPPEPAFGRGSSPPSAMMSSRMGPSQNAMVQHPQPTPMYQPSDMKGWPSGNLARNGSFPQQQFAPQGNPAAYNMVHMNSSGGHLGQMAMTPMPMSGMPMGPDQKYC
# Hits are given with their value; . = inactive; / = no result shown.
SMILES,NadD inh,PHOSPHO1 inh,UBC9 SUMO inh,p-CIP stab down
CC[n+]1cc(-c2ccccc2)nc(N2CCOCC2)n1,.,99.8,.,.
CCOc1ccccc1Oc1c(C)oc2cc(OC(=O)c3ccco3)ccc2c1=O,.,.,.,.
NC(=S)N/N=C\c1ccc(-c2cccc(Cl)c2Cl)o1,.,95.4,.,.
O=C1C(Cl)=C(Nc2ccccc2O)C(=O)N1c1ccccc1,.,60,.,.
COc1ncnc2c1ncn2CCCNC1CCN(Cc2ccccc2)CC1,.,/,/,/
O=C(Nc1ccc2c(c1)OCCO2)C1CCN(C(=O)c2ccc(Br)cc2)CC1,.,.,.,.
O=C1C=CC(=O)c2c(O)c(CO)c(CO)c(O)c21,77,/,/,/
Cn1cnnc1SCC(=O)N1N=C2/C(=C/c3ccco3)CCCC2C1c1ccco1 (centres undefined),.,80,.,.
Cn1nc(C(C)(C)C)cc1NC(=O)C1(C)CCN1C(=O)Cc1ccc(-c2ccccc2)cc1 (centres undefined),.,/,/,/
CC1=C(C#N)C(=O)N(C2CCS(=O)(=O)C2)C(=O)/C1=C\c1ccc(C)o1 (centres undefined),/,.,61,.
Fc1ccc(C2NC(=S)NC3=C2N2CCC3CC2)cc1 (centres undefined),.,76,.,.
CCOc1cc(/C=C2\C(=O)N(c3nc(-c4ccc(Br)cc4)cs3)N=C2c2ccccc2)ccc1O,77,.,.,.
COc1cc(NC(=S)Nc2cccnc2)cc(OC)c1,.,.,71.7,.
Cc1ccc2c(c1)C(N1CCCC1=O)CC(c1ccco1)N2 (centres undefined),.,75.8,.,.
CN(C)S(=O)(=O)c1cccc(NC(=S)Nc2cccc3cnccc23)c1,.,.,99.4,.
Cc1cccc(NCc2n[nH]c(=S)n2-c2ccccc2)c1,.,94.2,.,.
Cc1ccc(N/N=C2/CCCNC2=O)cc1,.,93.0,.,.
CCN(CC)CCNC(=O)c1ccc2c(c1NCCO)C(=O)c1ccccc1C2=O,.,.,.,35.8
Cc1ccc(-n2c(C)n[nH]c2=S)cc1,.,.,.,.
Cc1ccc(C(=O)N/N=C/c2cc(C)n(-c3ccc(Br)cc3)c2C)cc1[N+](=O)[O-],35,.,.,.
C(=N\Nc1ncnc2sc3c(c12)CCC3)/c1ccncc1,.,.,.,.
Cc1ccc(S(=O)(=O)N(C)c2ccc(C(=O)NCc3ccccn3)cc2)cc1,.,.,.,.
CC(C)(C)c1ccc(C(=O)N/C(=C\c2cccs2)C(=O)N2CCOCC2)cc1,.,.,.,.
C[C@H](CO)N1C[C@H](C)[C@@H](CN(C)S(=O)(=O)c2cccs2)OCc2cnnn2CCCC1=O,.,/,/,/
O=c1c2ccccc2sn1-c1ccc(Cl)cc1Cl,.,/,/,/
SMILES,NadD inh,PHOSPHO1 inh,UBC9 SUMO inh,p-CIP stab down
COc1cc(C(=O)NNC(=S)NC(=O)/C=C/c2ccccc2)cc(OC)c1OC,.,87.3,.,.
O=Nc1ccc(O)c2ncccc12,.,.,.,.
COC(=O)CSC1=C(C#N)C(=O)NC(c2ccccc2)S1 (centres undefined),.,98,.,.
CCSc1nnc(NC(=O)C2Cc3ccccc3CN2C(=O)c2ccco2)s1 (centres undefined),.,61.0,.,.
O=C(Nc1ccccc1-c1nc2ccccc2s1)c1cccnc1Cl,.,.,58,.
Cc1ccc(OC(C)C(=O)Nc2ccc3c(c2)n(C)c(=O)n3C)cc1C (centres undefined),.,60.0,.,.
CC(C)C[C@@H](CNCC(=O)[C@H](Cc1c[nH]c2ccccc12)NC(=O)c1[nH]cnc1C(=O)N[C@@H](C)CN)NC(=O)c1nc[nH]c1C(=O)N[C@@H](CC(=O)O)C(=O)O,.,/,/,/
CCCNC(=O)Cn1c(=O)/c(=C\c2ccc(-c3ccc([N+](=O)[O-])cc3)o2)s/c1=C\C(=O)C(C)(C)C,30,.,.,.
CCOC(=O)N1CCN(C(=O)CSc2nnc(-c3ccc(C)c(C)c3)o2)CC1,.,.,.,.
CC1CCC/C(=N\NC(=S)NCc2ccccc2)C1 (centres undefined),.,85.0,.,.
COc1ccc(C(=O)N2CCC2(C)C(=O)NC(C)C)c(OC)c1 (centres undefined),.,/,/,/
COc1ccc(Cn2cccc(NC(=O)Nc3cccc(OC)c3)c2=O)cc1,.,.,.,.
O=c1[nH][nH]c2c1[C@H](c1ccc(Cl)cc1)O[C@H](C1CCCC1)C2,.,/,/,/
CC(C)C[C@H]1CNC(=O)C(=O)N1C[C@@H]1CCCN1C[C@H](Cc1ccc(O)cc1)N1C[C@H](Cc2ccccc2)N(CC2CCCCC2)C(=O)C1=O,.,/,/,/
NNC(=O)c1[nH]c2ccc([N+](=O)[O-])cc2c1-c1ccccc1,.,.,.,.
CC(C)CNC(=O)COC(=O)c1n[nH]c2ccccc12,.,.,.,.
Cc1cc(O)c(C(=O)/C=C/c2ccccc2O)c(=O)o1,.,.,.,.
